Source: PubChem BioAssay AID588342 (National Center for Advancing Translational Sciences (NCATS), 2011)
Screen size: about 360,000 compounds; about 25,000 (6.9%) were called active. Another 9% or so got no clear call; they are omitted. Calls follow the shape of the dose curve; as a rule, active = well fitted inhibition curve with a large enough effect; inconclusive = small, poorly fitted or top-dose-only effect; inactive = flat fitted curve, though single readings scatter. For the sample, actives were picked, then their nearest neighbours and some compounds at random.

Each compound was assayed against Luciferin 4-monooxygenase (Photinus pyralis) (UniProt P08659) (assay: qHTS profiling assay for firefly luciferase inhibitor/activator using purifed enzyme and Km concentrations of substrates (counterscreen for miR-21 project)). Settings: purified FLuc, luminescence inhibition; series mostly up to 57.5 µM; activity change, negative = inhibition: at the top concentration.
Chain of Luciferin 4-monooxygenase (Photinus pyralis) (P08659 whole entry, looked up): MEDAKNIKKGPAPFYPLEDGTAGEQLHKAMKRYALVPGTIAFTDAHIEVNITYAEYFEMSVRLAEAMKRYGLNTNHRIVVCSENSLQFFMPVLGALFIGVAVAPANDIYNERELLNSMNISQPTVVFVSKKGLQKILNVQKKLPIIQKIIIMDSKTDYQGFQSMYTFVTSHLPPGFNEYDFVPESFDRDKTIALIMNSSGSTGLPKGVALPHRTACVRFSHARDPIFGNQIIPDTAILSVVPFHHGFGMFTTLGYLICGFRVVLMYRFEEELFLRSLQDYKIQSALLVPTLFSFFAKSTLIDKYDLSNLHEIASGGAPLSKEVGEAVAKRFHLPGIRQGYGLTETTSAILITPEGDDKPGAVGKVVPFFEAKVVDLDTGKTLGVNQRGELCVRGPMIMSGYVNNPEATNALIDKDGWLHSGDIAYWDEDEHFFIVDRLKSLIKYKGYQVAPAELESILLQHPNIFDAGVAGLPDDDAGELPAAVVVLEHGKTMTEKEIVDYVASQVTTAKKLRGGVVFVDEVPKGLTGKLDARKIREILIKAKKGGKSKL
In short: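 Purified P. pyralis luciferase (10nM final) with 10uM D-luciferin and 10uM ATP (Km levels) in 50mM Tris acetate pH 7.5, 10mM Mg acetate, 0.01% Tween-20, 0.05% BSA; qHTS 6-point titration, ~60 µM downward; luminescence read.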
Also: nearly all actives have a fitted effect of over 55% in size.
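For activity change, negative = inhibition in this document: plate controls were vehicle for no effect and reference inhibitor for full effect.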
Potency is read from the fitted curve at half-maximal effect.

Q: With `COc1cccc(C2=CC(=O)C[C@H](c3ccc(OC)c(OC)c3)C2)c1` as the compound, how does the “activity change, negative = inhibition” value read?
A: -2.01% (inactive)

Q: `COC(=O)c1sc(NC(=O)COC(=O)C2CCC2)c(C(=O)OC)c1C` was tested. Which “activity change, negative = inhibition” value did it give?
A: 6.53% (inactive)

Q: `COc1ccc(-n2cnnc2SCC(=O)Nc2cccc([N+](=O)[O-])c2)cc1` was tested. Which “activity change, negative = inhibition” value did it give?
A: -0.116% (inactive)

Q: How did the Potency turn out when `c1ccc(-c2cn3c(n2)CCc2ccc4cccnc4c2-3)cc1` was run?
A: 10.7 µM (active)

Q: How did the Potency turn out when `O=C(O)C1CCN(C(=O)OCc2ccccc2)CC1` was run?
A: 10.7 µM (active)

Q: How did the “activity change, negative = inhibition” value turn out when `C/C(=N/NC(=O)C1COc2ccccc2O1)c1ccco1` (stereo not given) was run?
A: 2.51% (inactive)

Q: `CS(=O)(=O)Nc1ccc(C(=O)N2CCCC2)cc1` was tested. Which “activity change, negative = inhibition” value did it give?
A: 1.38% (inactive)

Q: How did the “activity change, negative = inhibition” value turn out when `COc1ccc(C2=NN(C(=O)CSc3nnnn3C)C(c3ccco3)C2)cc1` (stereo not given) was run?
A: -0.222% (inactive)

Q: With `COc1ccc2c(c1)CCc1c(C(=O)Nc3c(C)n(C)n(-c4ccccc4)c3=O)noc1-2` as the compound, how does the Potency read?
A: 23.9 µM (active)

Q: How did the Potency turn out when `Oc1ccc(N=Cc2sc3ccccc3c2Cl)cc1` was run?
A: 5.36 µM (active)

Q: For `COc1ccc2[nH]c(=S)cc(C)c2c1`, which “activity change, negative = inhibition” value is on record?
A: -15.8% (inactive)

Q: Which Potency does the source give for `COc1ccc(-n2nc(C(=O)NCC(=O)N3CCC(C(N)=O)CC3)c3ccccc3c2=O)cc1OC` here?
A: 12 µM (active)

Q: For `N#Cc1ccc(CN2CCN(CC(=O)Nc3ccccc3C(=O)NC3CC3)CC2)cc1`, which “activity change, negative = inhibition” value is on record?
A: 0.877% (inactive)

Q: With `Cc1nc2c(c(C)nn2-c2ccccc2)c(C)c1CCC(=O)NCCc1ccc(Cl)cc1` as the compound, how does the “activity change, negative = inhibition” value read?
A: -20.7% (inactive)

Q: For `Cc1ccsc1/C=N/n1c(=S)[nH]nc(C)c1=O`, which “activity change, negative = inhibition” value is on record?
A: 3.07% (inactive)

Q: How did the “activity change, negative = inhibition” value turn out when `O=S(=O)(N1CCCCC1)N1CCNCC1` was run?
A: -0.119% (inactive)

Q: For `COc1cc2ccccc2cc1C(=O)N1CCOCC1`, which “activity change, negative = inhibition” value is on record?
A: 4.45% (inactive)

Q: How did the Potency turn out when `CCOc1cccc2cc(C(=O)OCC(=O)Nc3c(C)cccc3CC)c(=O)oc12` was run?
A: 15.1 µM (active)

Q: For `CSc1ccccc1OCc1cc(C(=O)N2C[C@H]3CC[C@H]2C3)no1`, which Potency is on record?
A: 10.7 µM (active)

Q: `CNC(=O)c1sc(NCc2ccccc2OC)nc1C` was tested. Which “activity change, negative = inhibition” value did it give?
A: -3.58% (inactive)

Q: With `Cn1c(=O)sc2cc(NS(=O)(=O)c3ccc(C(C)(C)C)cc3)ccc21` as the compound, how does the “activity change, negative = inhibition” value read?
A: -2.52% (inactive)

Q: For `Cc1sc(NC(=O)c2ccc3ncsc3c2)c(C(N)=O)c1C`, which Potency is on record?
A: 1.07 µM (active)

Q: `Cc1nc2nc(SCC(=O)NC3CCC(C)CC3)nn2c(C)c1Cc1ccccc1Cl` (stereo not given) was tested. Which “activity change, negative = inhibition” value did it give?
A: -17.6% (inactive)

Q: `Cc1nn(CC(=O)O)c(=O)c2cc3cc(F)ccc3n12` was tested. Which “activity change, negative = inhibition” value did it give?
A: 2.27% (inactive)

Q: With `COc1cccc(NC(=O)CN(C)C(=O)CSC(=S)N2CCCC2)c1` as the compound, how does the “activity change, negative = inhibition” value read?
A: 2.27% (inactive)

Q: Which “activity change, negative = inhibition” value does the source give for `Cc1ccc(C)c(NC(=O)COC(=O)CSc2ccccc2)c1` here?
A: 6.9% (inactive)

Q: With `Cn1nc(-c2ccccc2)c(-c2nc(-c3ccc(Cl)cc3)no2)c1Cl` as the compound, how does the “activity change, negative = inhibition” value read?
A: -2.68% (inactive)

Q: Which “activity change, negative = inhibition” value does the source give for `COc1ccc(NC(=O)COCc2cc(-c3ccco3)on2)cc1` here?
A: -10.2% (inactive)

Q: With `COc1ccccc1N1CCN(S(=O)(=O)CCNC(=O)COc2ccc(F)cc2)CC1` as the compound, how does the “activity change, negative = inhibition” value read?
A: -6.01% (inactive)

Q: With `COc1ccc(N2C(=O)CCC(C(=O)Nc3ccccn3)C2c2ccc(OC)c(OC)c2)cc1` (stereo not given) as the compound, how does the “activity change, negative = inhibition” value read?
A: 1.04% (inactive)

Q: `Brc1cc(Br)c(Oc2cc(Br)c(Br)cc2Br)cc1Br` was tested. Which “activity change, negative = inhibition” value did it give?
A: 1.37% (inactive)

Q: How did the “activity change, negative = inhibition” value turn out when `CCOc1ccc(C(CCc2ccccc2)NC(=O)c2ccc(OC)c(OC)c2)cc1OCC` (stereo not given) was run?
A: -1.05% (inactive)

Q: How did the “activity change, negative = inhibition” value turn out when `Cc1ccccc1C(=O)O` was run?
A: 1.05% (inactive)

Q: How did the “activity change, negative = inhibition” value turn out when `COc1ccc(-n2c(SCC(=O)Nc3ccc(Cl)c(C)c3)nc3n[nH]c(C)c3c2=N)cc1` was run?
A: -0.344% (inactive)

Q: With `COCCCNC(=O)COc1cc(C)c(Cl)c(C)c1` as the compound, how does the “activity change, negative = inhibition” value read?
A: 0.797% (inactive)

Q: With `S=C(Nc1ccc(Br)cc1Cl)NC1CCN(Cc2ccccc2)CC1` as the compound, how does the “activity change, negative = inhibition” value read?
A: 0.728% (inactive)

Q: Which “activity change, negative = inhibition” value does the source give for `CCN(CCCNC(=O)c1cc2cc3cc(OC)ccc3nc2s1)c1ccccc1` here?
A: -6.12% (inactive)

Q: For `COc1cccc(CNC(=O)CN2C(=O)CCc3cc(S(=O)(=O)N4CCOCC4)ccc32)c1`, which “activity change, negative = inhibition” value is on record?
A: -4.52% (inactive)

Q: For `Cc1ccc(-c2ccc(=O)n(CC(=O)NCCCN3CCCCC3)n2)cc1`, which “activity change, negative = inhibition” value is on record?
A: 1.61% (inactive)

Q: Which “activity change, negative = inhibition” value does the source give for `C/C(=N\NS(=O)(=O)c1cccc([N+](=O)[O-])c1)c1cc2ccccc2o1` here?
A: -0.43% (inactive)

Q: With `CC(C)(C)c1ccc(CN2C(=O)c3ccccc3S2(=O)=O)cc1` as the compound, how does the “activity change, negative = inhibition” value read?
A: -16.2% (inactive)

Q: How did the “activity change, negative = inhibition” value turn out when `CCCCc1ccc(NS(=O)(=O)c2cccc(C(=O)N3CCCN(C)CC3)c2)cc1` was run?
A: -0.803% (inactive)

Q: How did the Potency turn out when `COC(=O)COc1ccc2c(c1C)O/C(=C\c1ccco1)C2=O` was run?
A: 2.13 µM (active)

Q: How did the Potency turn out when `CCN(CC)C(=O)CSc1ncnc2c1cnn2-c1ccccc1` was run?
A: 16.9 µM (active)

Q: With `CN1CCN(c2oc(-c3ccc(COc4ccc(Cl)cc4)o3)nc2C#N)CC1` as the compound, how does the “activity change, negative = inhibition” value read?
A: -1.14% (inactive)

Q: Which “activity change, negative = inhibition” value does the source give for `Cc1ccccc1Nc1nc(N)nc(CSc2nnc3ccccn23)n1` here?
A: -15.6% (inactive)

Q: `COc1ccc(-n2nc(C(=O)Nc3cc(OC)c(OC)c(OC)c3)c3ccccc3c2=O)c(OC)c1` was tested. Which “activity change, negative = inhibition” value did it give?
A: -2.72% (inactive)

Q: With `COc1ccc(/C=C/C(=O)N2CCCC2)cc1OC` as the compound, how does the “activity change, negative = inhibition” value read?
A: -4.89% (inactive)

Q: For `CCOCCn1ccc2c(OCC(=O)NCc3ccc(C)cc3)cccc2c1=O`, which “activity change, negative = inhibition” value is on record?
A: -7.32% (inactive)

Q: Which “activity change, negative = inhibition” value does the source give for `CO[C@H]1[C@@H]2C=CO[C@@H](O[C@H]3O[C@@H](CO)[C@H](O)[C@@H](O)[C@@H]3O)[C@@H]2[C@@]2(CO)O[C@@H]12` here?
A: 0.484% (inactive)
